Screening data: PubChem BioAssay, Broad Institute
MITF inhib: inhibitors of MITF, primary screen, MITF inhibitor project, cell-based, luminescence; TRPM1 promoter luciferase, 24 h; inhibition, % (no concentration beside the values); 0.28% of 37,000 active; in the data active means inhibition above about 85%;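 further: human melanocyte line stably carrying TRPM1 promoter luciferase reporter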
YB-1 expression: inhibitors of YB-1 gene expression, primary screen, cell-based, fluorescence | AID 434959, 2010 | 0.37% of 30,000 active | delta delta Cp (YB-1 minus CDIP) (test concentration not listed) | U2OS, qRT-PCR YB-1 vs CDIP delta delta Cp, 16 h; stronger effect = higher value; zero = DMSO, each unit about twofold;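 active means delta delta Cp rounded down to an integer at or above 3, about 3 SD of DMSO wells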;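 further: higher means less YB-1 transcript or more CDIP transcript relative to DMSO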
PD-1 reversal: activators reversing PD-1 mediated T-cell inhibition, primary screen, luminescence, primary human CD4 T cells, PD-L1 beads | 29,000 tested, under 10 active | CellTiter-Glo 96 h | AID 2316, 2010 | activation, % (concentration not given with the values); call rule not given here;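 further: 0% = median vehicle wells and 100% = positive control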
Shh pathway inh: Hedgehog pathway signaling inhibitors, primary screen, luminescence, Shh-LIGHT2 cells, Gli-luciferase. Shh-LIGHT2 Gli-luciferase reporter, 30 h. inhibition, % (concentration not given with the values). 2.1% of 22,000 active. AID 2313, 2010;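 active means mean inhibition across valid replicates above about 65%, limit read from the data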;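 further: pathway switched on by Shh-conditioned medium diluted 1 in 25 in low serum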
NOMO-1 viab: NOMO-1 AML cell viability reduction, primary screen, STK33 inhibitor project, CellTiter-Glo luminescence. NOMO-1 AML viability, 72 h. inhibition, % (no concentration beside the values). 7.5% of 37,000 active; in the data active means inhibition above about 80%
Starred values were filed as active, the others as inactive; u = inconclusive; x = not tested or not shown. A selection: hits, their analogues and other compounds. The true share with any hit is near 7.4%.

SMILES | MITF inhib | YB-1 expression | PD-1 reversal | Shh pathway inh | NOMO-1 viab
C[C@H](CO)N1C[C@H](C)[C@H](CN(C)C(=O)Nc2ccc(F)cc2)Oc2c(cccc2N(C)C)C1=O | -2.9 | -0.43 | x | 3.7 | 12.6
C[C@H]1CN([C@@H](C)CO)C(=O)c2cccc(NC(=O)c3nc4ccccc4s3)c2O[C@@H]1CN(C)Cc1ccc(C(F)(F)F)cc1 | 29.3 | -0.212 | x | 7.6 | 68.9
COc1cc(O)cc(OC)c1OC | 17.2 | 0.0525 | x | u | 106.9*
C[C@H]1CN([C@@H](C)CO)C(=O)Cc2cc(NC(=O)Nc3ccccc3)ccc2O[C@H]1CN(C)CC1CCCCC1 | -37.7 | -0.377 | 0.2 | x | 90.0*
C[C@H](CO)N1C[C@H](C)[C@H](CN(C)Cc2ccc(Cl)c(Cl)c2)Oc2c(NC(=O)c3ccc(-c4nccs4)cc3)cccc2C1=O | 65.7 | -0.342 | -5.2 | -8.1 | 108.1*
C[C@@H]1CN([C@@H](C)CO)C(=O)c2cc(NC(=O)Nc3ccc(C(F)(F)F)cc3)ccc2O[C@@H]1CN(C)S(=O)(=O)c1cccs1 | 43.0 | -0.156 | -2.5 | 44.2 | 108.6*
C=C1CCC2C(C)(CO)CCCC2(C)C1CC/C(C)=C/C(=O)O (centres undefined) | x | -0.611 | x | -26.8 | x
